Assay outcomes (PubChem BioAssay)
Hits are enriched below; roughly 2.9% of the tested compounds scored in any of these assays.
Mtb FBA inh: Mtb fructose-bisphosphate aldolase inhibition; hit rate 2.3% among 360,000; P9WQA3; purified M. tuberculosis FBA, fluorescence read-out; inhibition, % at 1 µM; in the data active means inhibition above about 27%;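 further: 0% = vehicle and 100% = reference inhibitor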
Target sequence (P9WQA3 whole entry, looked up): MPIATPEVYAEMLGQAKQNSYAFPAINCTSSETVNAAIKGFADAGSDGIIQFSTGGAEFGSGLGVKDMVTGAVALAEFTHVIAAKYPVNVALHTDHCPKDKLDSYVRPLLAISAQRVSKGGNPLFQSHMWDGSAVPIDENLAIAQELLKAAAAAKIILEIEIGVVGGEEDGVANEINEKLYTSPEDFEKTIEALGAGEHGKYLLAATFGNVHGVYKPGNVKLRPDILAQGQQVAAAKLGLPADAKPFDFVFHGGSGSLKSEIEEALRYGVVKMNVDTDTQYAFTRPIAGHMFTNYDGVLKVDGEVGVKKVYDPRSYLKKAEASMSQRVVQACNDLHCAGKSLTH
Mtb hypoxia rep: inhibitors of hypoxia-regulated fluorescent reporter in Mycobacterium tuberculosis. AID 1159583. hit rate 0.1% among 300,000. M. tuberculosis hypoxia-regulated fluorescent reporter, fluorescence. fluorescence inhibition, % (test concentration not listed); in the data active means fluorescence inhibition mostly above about 23%, no sharp cut-off; inactive means mostly below about 17%
GDH-TPI counter: inhibits GDH-TPI coupling enzymes, artifact for Mtb FBA screen | GDH-TPI coupled enzyme counterscreen, NADH absorbance | inhibition, % at 4.8 µM | hit rate 1.2% among 360,000; in the data active means inhibition above about 30%;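 further: 0% = DMSO wells and 100% = wells lacking the enzyme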
FadD28 FP inh: inhibitors of Mycobacterium tuberculosis FadD28 bisubstrate binding; FadD28 bisubstrate probe binding, fluorescence polarization; inhibition, % at 12.5 µM; hit rate 0.22% among 360,000; AID 588549; in the data active means inhibition above about 8.5%, passing the limit was not always enough
BioA inh: BioA (M. tuberculosis) enzyme inhibition; purified M. tuberculosis BioA enzyme, plate reader; inhibition, % at 9.99 µM; hit rate 0.096% among 360,000; AID 602481; in the data active means inhibition above about 40%
* marks the source's active call; other numbers are inactive results; . = no result given; + = active, no number.

SMILES	Mtb FBA inh	Mtb hypoxia rep	GDH-TPI counter	FadD28 FP inh	BioA inh
CC(=O)C(C)Oc1ccc2c3c(c(=O)oc2c1)CCCCC3 (stereo not given)	176*	8	12	-3	-18
CN(C)C(=O)c1cccc(-c2ccc([C@H]3[C@@H](CO)N4CCCCN(S(C)(=O)=O)C[C@H]34)cc2)c1	.	.	.	.	5
CCc1nnc(NS(=O)(=O)c2ccc(NC(=O)/C=C/c3ccc(OC)cc3OC)cc2)s1	4	6	40*	-17	4
Nc1nnc(CC(=O)N/N=C/c2ccc(-c3ccc(Cl)cc3Cl)o2)s1	0	.	38*	-2	.
COc1ccccc1-n1c(=S)sc2c(=O)n(Cc3ccco3)c(SC)nc21	0	3	40*	-1	-2
C[C@@H]1CN([C@H](C)CO)C(=O)c2cc(-c3cccc(F)c3)cnc2O[C@H]1CN(C)C	.	.	.	.	-1
Cc1ccc2cc(C#N)c(NCc3ccco3)nc2c1	116*	0	5	0	0
Cc1c(CC(=O)NCC(=O)O)c(=O)oc2cc3c(cc12)CCC(C)(C)O3	+	-15	30	0	-6
Cc1nc2ccccn2c(=O)c1NC(=O)COc1ccccc1	5	.	31*	-1	0
CCc1ccc(C(=O)COC(=O)c2cncc(Br)c2)cc1	-1	2	14	-4	.
COc1cc(/C=N/NC(=S)NCCc2ccccc2)cc(OC)c1OC	1	.	41*	1	0
Cc1nc2sc(C#N)c(N)c2c2c1CCCC2	36*	2	-1	-3	-2
CN1[C@@H]2Cn3c(ccc(-c4ccncc4)c3=O)[C@H]1[C@@H](C(=O)NC1CCCCC1)[C@@H]2CO	.	.	.	.	-2
CCC(=O)N1[C@H](CNC(C)=O)[C@H](c2ccc(-c3cccc(F)c3)cc2)[C@@H]1CO	.	.	.	.	13
Cc1ccc(S(=O)(=O)N[C@@H]2CC[C@@H](CCNC(=O)Nc3ccc(Cl)cc3)O[C@@H]2CO)cc1	.	.	.	.	1
Cc1noc(C)c1S(=O)(=O)Nc1ccc2c(c1)CC(=O)N([C@H](C)CO)C[C@H](C)[C@H](CN(C)Cc1ccc(C(=O)O)cc1)O2	.	.	.	.	-1
CC(=O)n1cc(C2C=C(C(=O)O)OC(OCc3ccc(CO)cc3)C2)c2ccccc21 (stereo not given)	.	-4	.	.	.
CC(NC(=O)c1ccccc1N)c1ccccc1 (stereo not given)	47*	14	-5	-5	.
C[C@@H]1CN([C@H](C)CO)S(=O)(=O)c2ccc(-c3cccnc3)cc2O[C@H]1CN(C)C	.	.	.	.	1
O=c1c(-c2ccccc2)c(O)c2c(n1-c1ccccc1)CCCC2	3	9	-4	-2	.
COCC(=O)Nc1ccc2c(c1)OC[C@H](C)N(C(=O)CC1CC1)C[C@@H](C)[C@H](OC)CN(C)C2=O	.	.	.	.	-1
COc1ccc(-c2nc(C#N)c(NCc3ccco3)o2)cc1	117*	3	-2	-3	0
CCN(CC)CCNc1ncnc2c1sc1nc(N3CCOCC3)c3c(c12)CCCC3	1	15	35*	0	.
CC(=NNc1ccc(Cl)cc1)c1ccccn1	.	-3	.	.	.
O=C(CCN1C(=O)S/C(=C\c2ccccc2)C1=O)N1CCCCC1	-10	0	10	-2	2
SMILES	Mtb FBA inh	Mtb hypoxia rep	GDH-TPI counter	FadD28 FP inh	BioA inh
CN(C)c1ccc(/C=N/NC(=O)CNC(=O)/C=C/c2ccco2)cc1	6	.	40*	-2	-4
N#C/C(=C(/O)COC(=O)c1ccccc1O)c1nc2ccccc2s1	6	.	26	0	.
C[C@H](CO)N1C[C@H](C)[C@@H](CN(C)C(=O)Nc2cccc3ccccc23)Oc2c(NC(=O)Nc3ccccc3)cccc2C1=O	.	.	.	.	4
O=C(C[C@H]1CC[C@H]2[C@@H](COC[C@@H](O)CN2Cc2ccc(Cl)cc2)O1)NCc1cccc(F)c1	.	.	.	.	0
COc1cc(/C=C(/C#N)C(=O)c2c(C)[nH]c3ccccc23)ccc1OCC#N	3	.	38*	-2	-1
CC=Cc1ccc2n(c1=O)C[C@H]1[C@H](CO)[C@@H](C(=O)NCCC)N(Cc3cccc(F)c3)[C@@H]21 (mixture of isomers)	.	.	.	.	3
COC(=O)Cc1cc(=O)oc2cc(OC)ccc12	119*	6	15	-1	0
CCOC(=O)C(C)N1N=C(/C=C/c2ccc(OC)cc2)CCC1=O (stereo not given)	1	.	42*	-1	-2
CCN(CC)S(=O)(=O)c1ccc(N=Cc2c(C)c(C#N)c(=O)n(C)c2O)cc1	3	3	38*	-3	.
CCN(CC)S(=O)(=O)c1cccc(C(=O)NN=Cc2ccc(OC)c(O)c2)c1	.	4	.	.	.
Cc1ccc(S(=O)(=O)Nc2ccc3c(c2)C(=O)N([C@@H](C)CO)C[C@@H](C)[C@H](CN(C)C(=O)Nc2ccc(C(F)(F)F)cc2)O3)cc1	.	.	.	.	0
CCN(c1cccc(C)c1)S(=O)(=O)c1c(C)[nH]c(=O)[nH]c1=O	0	5	6	0	-1
O=C(O)c1ccc(/C=N/NC(=S)NCCN2CCOCC2)cc1	-5	.	46*	-1	-1
